Source: PubChem BioAssay (Tox21)
“And” between values parts separate entries of the source, which are not always exact repeats. Equal values may be shown once. Records with an inconclusive call do not appear. Where a call stands in place of a potency, no number is given. The source holds several records for some structures; these can differ, active in one and inactive in another. The source made the active and inactive calls. Calls come from the whole dose curve.

Test: qHTS assay for small molecules that induce genotoxicity in human embryonic kidney cells expressing luciferase-tagged ATAD5 - cell viability (AID 651634); note: nearly all actives have a fitted effect of over 25% in size
Settings: HEK293T ATAD5-luc cells viability, CellTiter-Fluor, 15.5 h; series mostly up to 83.3 µM
Procedure, shortened: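 Here HEK293T cells with the ATAD5 luciferase reporter are incubated with test compounds for 15.5 hr, and cytotoxicity is then gauged by measuring protease activity in live cells using fluorescence.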

Row | Structure (SMILES) | Potency
1 | CNCC(O)c1ccc(O)cc1 (configuration not stated) | inactive
2 | Clc1cnc(Oc2ccc(Oc3ncc(Cl)cc3Cl)cc2)c(Cl)c1 | inactive
3 | COC(C)(C)CCCC(C)C/C=C/C(C)=C/C(=O)OC(C)C (configuration not stated) | inactive
4 | COc1nc(NC(C)C)nc(NC(C)C)n1 | inactive
5 | CN(C)C(=O)Nc1cccc(C(F)(F)F)c1 | inactive
6 | Nc1nc(N)nc(NC2CC2)n1 | inactive
7 | Nc1ccc([As](=O)(O)O)cc1 | inactive
8 | CCOP(=S)(OCC)Oc1ccc([N+](=O)[O-])cc1 | inactive
9 | CCCOC(=O)c1ccccc1C(=O)OCCC | inactive
10 | CC(=O)C1CCOC1=O (configuration not stated) | inactive
11 | CC[N+](=O)[O-] | inactive
12 | Cc1ccc(N)cc1 | inactive
13 | Cl/C=C/Cl | inactive
14 | Nc1cccc(Cl)c1 | inactive
15 | CCOP(=S)(OCC)Oc1cc(C)nc(C(C)C)n1 | inactive
16 | O=C(O)COc1ccccc1 | inactive

Row | Structure (SMILES) | Potency
17 | Cc1cccc(C)c1NC(=O)CN1CCCC1=O | inactive
18 | Nc1ncc([N+](=O)[O-])s1 | inactive
19 | CCCCC(CC)C(=O)Cl (configuration not stated) | inactive
20 | ClCCOCCCl | inactive
21 | COS(=O)(=O)OC | inactive
22 | FC(F)(F)c1ccc(Cl)cc1 | inactive
23 | CCSC(=O)N1CCCCCC1 | inactive
24 | Cc1cccc(N)c1C | inactive
25 | CCOC(=O)CC(SP(=O)(OC)OC)C(=O)OCC (configuration not stated) | inactive
26 | CC(C)c1cccc(C(C)C)c1O | inactive
27 | Cc1cc(O)ccc1Cl | inactive
28 | O=C(O)CCCc1ccc(N(CCCl)CCCl)cc1 | inactive
29 | O=[N+]([O-])c1ccc(Cl)cc1 | inactive
30 | CN(C)C(=O)C(c1ccccc1)c1ccccc1 | inactive
31 | Nc1cc(Cl)cc(Cl)c1 | inactive

Test: qHTS assay for small molecule disruptors of the mitochondrial membrane potential - cell viability (AID 720634); note: nearly all actives have a fitted effect of over 20% in size; note: potency is the fitted concentration of half-maximal effect
Settings: HepG2 viability, ATP luminescence (CellTiter-Glo), 1 h; series mostly up to 83.2 µM
Procedure, shortened: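 Viability of HepG2 cells is scored from ATP content by luminescence; cells are exposed to compound for 1 hr at 37 C and 5% CO2, then dosed with m-MPI dye before the CellTiter-Glo reagent.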

Row | Structure (SMILES) | Potency
32 | CNCC(O)c1ccc(O)cc1 (configuration not stated) | inactive
33 | Clc1cnc(Oc2ccc(Oc3ncc(Cl)cc3Cl)cc2)c(Cl)c1 | inactive
34 | COC(C)(C)CCCC(C)C/C=C/C(C)=C/C(=O)OC(C)C (configuration not stated) | inactive
35 | COc1nc(NC(C)C)nc(NC(C)C)n1 | inactive
36 | CN(C)C(=O)Nc1cccc(C(F)(F)F)c1 | inactive
37 | Nc1nc(N)nc(NC2CC2)n1 | inactive
38 | Nc1ccc([As](=O)(O)O)cc1 | inactive
39 | CCOP(=S)(OCC)Oc1ccc([N+](=O)[O-])cc1 | inactive
40 | CCCOC(=O)c1ccccc1C(=O)OCCC | inactive
41 | CC(=O)C1CCOC1=O (configuration not stated) | inactive
42 | CC[N+](=O)[O-] | inactive
43 | Cc1ccc(N)cc1 | inactive
44 | Cl/C=C/Cl | inactive
45 | Nc1cccc(Cl)c1 | inactive
46 | CCOP(=S)(OCC)Oc1cc(C)nc(C(C)C)n1 | inactive and 48.6 µM (active)
47 | O=C(O)COc1ccccc1 | inactive

Row | Structure (SMILES) | Potency
48 | Cc1cccc(C)c1NC(=O)CN1CCCC1=O | inactive
49 | Nc1ncc([N+](=O)[O-])s1 | inactive
50 | CCCCC(CC)C(=O)Cl (configuration not stated) | inactive
51 | ClCCOCCCl | inactive
52 | COS(=O)(=O)OC | inactive
53 | FC(F)(F)c1ccc(Cl)cc1 | inactive
54 | CCSC(=O)N1CCCCCC1 | inactive
55 | Cc1cccc(N)c1C | inactive
56 | CCOC(=O)CC(SP(=O)(OC)OC)C(=O)OCC (configuration not stated) | inactive
57 | CC(C)c1cccc(C(C)C)c1O | inactive
58 | Cc1cc(O)ccc1Cl | inactive
59 | O=C(O)CCCc1ccc(N(CCCl)CCCl)cc1 | inactive
60 | O=[N+]([O-])c1ccc(Cl)cc1 | inactive
61 | CN(C)C(=O)C(c1ccccc1)c1ccccc1 | inactive
62 | Nc1cc(Cl)cc(Cl)c1 | inactive
